Compound activity from PubChem BioAssay.
The list is not random: actives were taken first. Their share in the collection is about 4.2%.
Mtb FBA inh = inhibits M. tuberculosis FBA enzyme; P9WQA3; purified M. tuberculosis FBA, fluorescence read-out; inhibition, % at 1 µM; 2.3% of 360,000 active; AID 588726; in the data active means inhibition above about 27%;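 further: 0% = vehicle and 100% = reference inhibitor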
GDH-TPI counter = inhibits GDH-TPI coupling enzymes, artifact for Mtb FBA screen; inhibition, % at 4.8 µM; 1.2% of 360,000 active; AID 588335; GDH-TPI coupled enzyme counterscreen, NADH absorbance;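 further: 0% = DMSO wells and 100% = wells lacking the enzyme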
CCHFV vOTU inh = CCHFV vOTU protease inhibition; Pep-AMC fluorescence; inhibition, % at 11.5 µM; 0.55% of 370,000 active; further: 0% = vehicle wells with enzyme and 100% = no enzyme wells
RecA splice inh = Mtb RecA intein splicing inhibition | cell-free RecA intein splicing, fluorescence | 0.75% of 290,000 active | inhibition, % (concentration not given with the values) | AID 2221; in the data active means inhibition above about 30%;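 further: 0% = vehicle wells and 100% = reference inhibitor control wells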
Target sequence (P9WHJ3 whole entry, looked up, canonical isoform): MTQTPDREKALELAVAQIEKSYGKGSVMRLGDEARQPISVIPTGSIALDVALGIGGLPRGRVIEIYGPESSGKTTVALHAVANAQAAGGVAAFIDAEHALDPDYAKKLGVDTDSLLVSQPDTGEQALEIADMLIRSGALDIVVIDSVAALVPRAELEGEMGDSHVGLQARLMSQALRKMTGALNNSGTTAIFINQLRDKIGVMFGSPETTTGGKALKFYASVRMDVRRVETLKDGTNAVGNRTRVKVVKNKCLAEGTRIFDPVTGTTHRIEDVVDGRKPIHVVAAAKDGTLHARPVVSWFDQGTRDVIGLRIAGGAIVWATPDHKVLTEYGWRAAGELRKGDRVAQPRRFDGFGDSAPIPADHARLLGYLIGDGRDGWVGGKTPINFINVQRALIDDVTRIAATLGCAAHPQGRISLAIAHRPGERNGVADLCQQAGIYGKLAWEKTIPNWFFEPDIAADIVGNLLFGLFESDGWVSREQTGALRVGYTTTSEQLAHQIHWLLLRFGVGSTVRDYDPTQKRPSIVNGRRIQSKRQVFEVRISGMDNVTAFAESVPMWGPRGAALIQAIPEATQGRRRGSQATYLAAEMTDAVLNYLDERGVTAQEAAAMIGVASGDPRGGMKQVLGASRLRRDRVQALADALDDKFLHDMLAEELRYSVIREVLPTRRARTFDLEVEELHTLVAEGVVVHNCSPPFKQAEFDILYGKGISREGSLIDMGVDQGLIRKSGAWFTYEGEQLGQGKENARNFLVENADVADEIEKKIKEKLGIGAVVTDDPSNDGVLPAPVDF
Starred values were filed as active, the others as inactive; / = not tested or not shown; + = active, no number. Unless noted, no stated cut-off is given here; in the data, active means inhibition above about 30%; inactive means the rest.

SMILES	Mtb FBA inh	GDH-TPI counter	CCHFV vOTU inh	RecA splice inh
O=C(CSc1nc2ccccc2c(=O)[nH]1)Nc1ccc([N+](=O)[O-])cc1	4	38*	1	/
Cc1csc(NC(=O)c2cc(C)oc2C)n1	0	0	4	1
CC(=O)c1cccc(NC(=O)/C(=C\c2ccco2)NC(=O)c2cccs2)c1	-11	32*	6	4
CC1=NN(c2ccc([N+](=O)[O-])cc2)C(=O)C1	-4	27	/	/
N#Cc1cccc(NC(=O)OCCN2C(=O)CCC23CCC(c2ccccc2)CC3)c1 (centres undefined)	/	/	2	/
c1cc(-c2ccc(N3CCOCC3)cc2)n2ccnc2c1	+	17	-263	/
O=C(NN=Cc1c(F)c(F)c(F)c(F)c1F)c1ccc(NS(=O)(=O)c2cccs2)cc1	-4	36*	12	/
CCOc1cc(/C=N/Nc2ccc(C(=O)O)cc2)ccc1OC(=O)c1ccccc1C	-2	51*	1	-3
CC(CC(=O)Nc1ccc2c(c1)c(=O)n(C)n2-c1ccc2ccccc2c1)C(F)(F)F (centres undefined)	6	8	5	/
COc1ccccc1C(CNc1nc(C(F)(F)F)nc2ccccc12)N(C)C (centres undefined)	-1	7	14	-4
Cc1ccc(N=c2oc3cc(O)ccc3cc2C(N)=O)cc1	+	8	-139	-300
Cc1cc(C)cc(C(=O)/C=C2\NC(=O)CS2)c1	-3	39*	5	2
CCOC(=O)c1cc2c(=O)n3ccccc3nc2n(CCCOC)c1=NC(=O)c1ccncc1	+	17	-112	-96
CCOC(=O)c1c(NC(=O)CSc2nc3ccccc3s2)sc(C(C)=O)c1C	0	33*	13	3
COc1ccc2oc(=O)c(-c3nc4ccccc4o3)cc2c1	27	20	-21	-41
CN(C)c1ccc(/C=N/Nc2nncc3ccccc23)cc1	2	17	13	-1
COCCOC(=O)C1=C(C)NC2=C(C(=O)CC(C)(C)C2)C1c1ccc2c(c1)OCO2 (centres undefined)	-1	2	6	/
O=C1C(Cl)=C(NCCCN2CCOCC2)C(=O)c2ccccc21	-3	7	17	/
Cc1cc(=O)[nH]c(N/N=C/c2ccc(N(C)C)cc2)n1	14	35*	2	-8
CC(=O)Nc1sc(N/N=C\c2ccc(O)cc2)nc1-c1cccs1	-1	44*	-2	2
COc1ccc(C2Nc3cccc(O)c3C(=O)N2Cc2ccccc2)cc1COc1ccc(NC(C)=O)cc1 (centres undefined)	1	11	2	/
Cc1c(Cc2ccccc2)c(=O)oc2c(CN(C)C)c(O)c(Cl)cc12	+	17	-327	-349
CC1(C)CC(=O)C=C(NNC(=O)c2ccccc2O)C1	0	40*	-15	-9
COc1ccc(NC2CCCN(Cc3cccc4cnccc34)C2)cc1OC (centres undefined)	118*	20	-10	4
CSc1nsc(SCC(=O)Nc2ccccc2)n1	-2	-11	3	/
SMILES	Mtb FBA inh	GDH-TPI counter	CCHFV vOTU inh	RecA splice inh
CCOc1ccc2c(c1)c(N=NC(N)=S)c(O)n2C	-1	31*	-3	-3
CCOC(=O)C1=C(C)OC(N)=C(C#N)C1c1cc(OC)c2c(c1)OCO2 (centres undefined)	0	15	9	-3
Cc1cc(C(F)(F)F)c2c(=O)[nH]c(=O)n(Cc3ccccc3)c2n1	-1	4	-2	2
COCC(=O)N1CCC2CC1c1c(-c3ccc(C(F)(F)F)cc3)cccc12 (centres undefined)	22	11	22	/
COc1ccc(-c2ccc(-c3noc(-c4ccccc4C)n3)c(OC)n2)cc1	13	4	-11	0
O=C(NCC1CCCO1)c1ccc2c(c1)N(Cc1ccccc1)CCS2 (centres undefined)	141*	-8	-142	-6
COc1ccc(C(=O)N/C(=C\c2ccc(-c3cccc([N+](=O)[O-])c3)o2)C(=O)NCCCN2CCOCC2)cc1	-3	47*	12	/
COc1ccc(-c2cc(=O)[nH]c(=O)[nH]2)cc1	-4	17	-11	5
CCCc1[nH]nc2c1C(c1ccc(OC(=O)N3CCOCC3)cc1)C(C#N)=C(N)O2 (centres undefined)	1	-6	-12	48*
CC1CCN(C(=O)CSCC(=O)O)CC1	150*	-8	-2	-4
CC1(C)CC(=O)C2=C(C1)NC(Nc1nc3ccccc3o1)=NC2c1ccccn1 (centres undefined)	-2	44*	20	-4
CC(=O)c1ccc(Nc2cc(C)nc3nc(C)nn23)cc1	-1	31*	11	2
N#Cc1nnn2c1nc(N)c1c(Cl)cccc12	14	/	3	/
C=CC[C@H](CC(=O)N(CCO)Cc1ccccc1)C(=O)N[C@H](C)COC(=O)[C@@H](CC=C)CC(=O)OC(C)(C)C	-1	-3	9	/
O=C(NCc1ccccc1)[C@H]1CCCN1C(=O)[C@H]1CCCN1C(=O)c1ccc(F)c(C(F)(F)F)c1	/	/	-12	/
Cc1ccc(C)c(N2CCN(S(=O)(=O)c3c(C)noc3/C=C/N(C)C)CC2)c1	-5	36*	10	3
CCCc1cc(=O)oc2cc(OCc3ccc(C(=O)O)cc3)ccc12	48*	13	-25	-4
Cc1cc(C)n2cc(CSCC(=O)O)nc2n1	123*	12	-43	1
Cn1c2nc(=O)n(-c3ccccc3)c(=O)c-2nc2c1CCCC2	184*	19	/	/
Cc1ccc(/C=C(\C#N)C(=O)Nc2ccccn2)o1	4	11	9	0
O=C1c2cc([N+](=O)[O-])ccc2-c2ncccc21	0	9	2	46*
CN(N)C(=S)NCc1ccccc1	+	-3	-2	-1
COc1ccc(NC(=O)N2CCOCC2)cc1	4	0	-8	1
COc1ccc(-c2sc3cc4c(cc3c2C#CC2(O)CCCCC2)OCO4)cc1	6	12	-2	/
COC(=O)C(C)SC1=N/C(=C/c2ccc(-n3cncn3)cc2)C(=O)N1 (centres undefined)	0	43*	0	1
SMILES	Mtb FBA inh	GDH-TPI counter	CCHFV vOTU inh	RecA splice inh
Cc1ccc(NC(=O)C2CCCN(S(=O)(=O)c3ccc4c(c3)oc(=O)n4C)C2)nc1 (centres undefined)	0	-10	30*	-2
CCn1c(O)c(C2=NCCCC2)c2ccccc21	0	36*	6	-3
Cc1cc(C(=O)N2CCCC(N3CCN(c4ccccc4C)CC3)C2)no1 (centres undefined)	4	2	2	/
C=CCNc1sc(C(=O)C(C)(C)C)c(N)c1C#N	0	40*	2	5
CS(=O)(=O)c1ccc2nc(NC(=O)c3cccs3)sc2c1	-2	49*	19	/
COc1ccc(OC)c(-n2c(C)cc(/C=C3\C(=N)N4N=C(CC(=O)N5CCOCC5)SC4=NC3=O)c2C)c1	1	31*	25	2
Cc1ccc(-c2nc(C(=O)NCCCN(C)C)cc3c2[nH]c2ccccc23)cc1	28*	9	-22	2
